The source of these data is PubChem BioAssay (EPA / NIEHS).

What is called AC50 is the midpoint of the concentration-response curve, whichever way the signal moves.

Each structure is given as a SMILES string. Activity calls are given as the source filed them. The calls were made as follows: active = hit-call score of the fitted dose curve at least 0.9, where 1 is the maximum; inactive = score below 0.9.

Assay [1] in a line: APR_HepG2_CellLoss_72hr: Apredica 72-hour HepG2 Assay for Cell Loss (AID 2282915). The settings on record: high-content imaging. The method in brief: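 HepG2 cells exposed 72 h to compound at 0.39–200 uM (10 concentrations, duplicate) in 0.5% DMSO. Fixed with 3.7% formaldehyde and Hoechst 33342-stained. Imaged at 20x; nuclear count gives cell number, fitted bidirectionally versus DMSO.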

A short description of assay [2]: APR_HepG2_P-H2AX_72hr: Apredica 72-hour HepG2 Assay for H2AX Phosphorylation (AID 2282916).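 Also: phospho-histone H2A.x immunostain intensity per cell marking DNA damage.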 The settings on record: imaging, actives raise or lower the signal. The method in brief: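 Readout: phospho-H2A.x immunofluorescence (FITC secondary) plus Hoechst nuclear stain, high-content imaging at 20x, six fields/well. HepG2, 72 hr compound exposure, 0.39–200 uM, final DMSO 0.5% v/v. Gain or loss fitted relative to DMSO baseline.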

Assay [3] is described as follows: APR_HepG2_MitoticArrest_72hr: Apredica 72-hour HepG2 Assay for Mitotic Arrest (AID 2282918). The following applies: high-content imaging, actives raise or lower the signal. The method in brief:
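Using high-content imaging of fixed HepG2 cells, phospho-histone H3 signal was measured following a 72 hr incubation with ten-point compound dilutions up to 200 uM. DMSO served as the negative control and baseline for bidirectional curve fitting.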

The nature of assay [4]: APR_HepG2_P-H2AX_24hr: Apredica 24-hour HepG2 Assay for H2AX Phosphorylation (AID 2282920). The following applies: high-content imaging, actives raise or lower the signal. The method in brief: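 Human HepG2 liver cells, treated 24 hr with test chemicals (0.39–200 uM, final DMSO 0.5% v/v), are fixed and co-stained for phospho-H2A.x and c-Jun with Hoechst. Imaged intensity is fitted in both directions against DMSO controls.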

Assay [5] is described as follows: APR_HepG2_StressKinase_72hr: Apredica 72-hour HepG2 Assay for Stress Kinase (AID 2282921). The settings on record: HepG2 stress kinase (phospho-c-Jun) imaging, actives raise or lower the signal. The method in brief: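 Phospho-c-Jun immunofluorescence measured by high-content imaging at 20x, six fields per well; bidirectional curve fitting against DMSO as baseline. Dosing: 0.39–200 uM, 72 h, 0.5% DMSO final.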

Assay [6] can be described thus: APR_HepG2_StressKinase_24hr: Apredica 24-hour HepG2 Assay for Stress Kinase (AID 2282922). The settings on record: HepG2 stress kinase (phospho-c-Jun) imaging, actives raise or lower the signal. The method in brief:
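Read-out: phospho-c-Jun immunofluorescence (Cy3 secondary) quantified by high-content imaging at 20x, nuclei defined by Hoechst 33342. Human HepG2 liver cells dosed 24 hr, 0.39–200 uM, DMSO 0.5% v/v; gain or loss of signal fitted relative to DMSO.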

Assay [7] in a line: APR_HepG2_MitoMass_72hr: Apredica 72-hour HepG2 Assay for Mitochondrial Mass (AID 2282924).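 Also: MitoTracker Red CMXRos stain intensity per cell imaged as mitochondrial mass.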 The following applies: high-content imaging, actives raise or lower the signal. The method in brief:
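Read-out: MitoTracker Red fluorescence intensity from automated imaging (20x, six fields per well) in human HepG2 liver cells. Dosing ran 72 hr, 0.39–200 uM, 0.5% DMSO; bidirectional curve fitting versus DMSO baseline.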

Assay [8] is described as follows: APR_HepG2_NuclearSize_72hr: Apredica 72-hour HepG2 Assay for Nuclear Size (AID 2282925). The settings on record: high-content imaging, actives raise or lower the signal. The method in brief: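 Read-out: nuclear diameter from Hoechst 33342 images (ArrayScan, 20x, six fields/well), via cell-cycle image analysis. HepG2 were dosed 0.39–200 uM for 72 hr in 0.5% DMSO. Bidirectional fit relative to DMSO.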

A short description of assay [9]: ATG_CRE_CIS: Attagene CIS-FACTORIAL HepG2 Assay for human cAMP Responsive Element (CRE) binding protein 3 (AID 2282926). The following applies: HepG2 CRE cis-reporter, Attagene multiplexed mRNA; actives raise or lower the signal. The method in brief:
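Liver-derived HepG2, transfected with a CRE-containing reporter panel, exposed 24 h; transcript levels sized and quantified by capillary electrophoresis of labelled amplicons; signal changes either way referenced to vehicle.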

The target of assay [10] is CCAAT/enhancer-binding protein beta (Homo sapiens) (UniProt P17676). The assay is described as follows: ATG_C_EBP_CIS: Attagene CIS-FACTORIAL HepG2 Assay for human CCAAT/Enhancer Binding Protein (C/EBP) beta (AID 2282927). The following applies: HepG2 Attagene cis-factorial transcription factor reporter; actives raise or lower the signal. The method in brief:
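HepG2 transiently transfected with multiplexed reporter units under cis-regulatory promoters reporting endogenous C/EBPb activity. After 24 h exposure, reporter mRNA assayed by RT-PCR, fluorescent labelling, HpaI digestion and capillary electrophoresis; bidirectional fitting versus DMSO.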

The nature of assay [11]: ATG_CMV_CIS: Attagene CIS-FACTORIAL HepG2 Assay for human CMV (Internal Marker) (AID 2282928).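 Also: endpoint acts as a background internal control marker rather than a target.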 The settings on record: HepG2 CMV promoter reporter, transcription factor profiling; actives raise or lower the signal. The method in brief: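 Bidirectional fits against DMSO are applied to reporter mRNA, read by RT-PCR with capillary electrophoresis, from HepG2 cells exposed 24 h. The endpoint serves as an internal CMV background marker within the cis-factorial reporter panel.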

Assay [12] is described as follows: ATG_DR4_LXR_CIS: Attagene CIS-FACTORIAL HepG2 Assay for human Liver X Receptor (LXR), DR4 submotif (AID 2282929). The following applies: HepG2 Attagene DR4 cis-reporter, mRNA transcription; actives raise or lower the signal. The method in brief:
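HepG2, transient MRTU transfection, cis-element (DR4) promoter; 24 h compound exposure; total RNA → oligo(dT) RT → PCR → 6-FAM primer extension → HpaI cut → CE. Gain/loss vs DMSO, bidirectional fit.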

In assay [13] the target is Aryl hydrocarbon receptor (Homo sapiens) (UniProt P35869). The assay can be described thus: ATG_Ahr_CIS: Attagene CIS-FACTORIAL HepG2 Assay for human Aryl Hydrocarbon Receptor (Ahr) (AID 2282930). The settings on record: HepG2 AhR cis-factorial reporter transcription; actives raise or lower the signal. The method in brief:
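HepG2 cells transiently transfected with cis-element-driven multiplexed reporter units; endogenous AhR activity read as reporter mRNA 24 h after dosing, via RT-PCR, 6-FAM labelling, HpaI digestion and capillary electrophoresis. Bidirectional fit relative to DMSO.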

A short description of assay [14]: ATG_AP_1_CIS: Attagene CIS-FACTORIAL HepG2 Assay for human Activator Protein 1 (AP-1) (AID 2282931). The following applies: HepG2 Attagene cis-factorial AP-1 reporter mRNA; actives raise or lower the signal. The method in brief:
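Transient MRTU transfection of HepG2 → 24 h chemical treatment → RNA isolation, RT-PCR, 6-FAM labelling, HpaI digest → capillary electrophoresis. Fit: bidirectional, DMSO negative control.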

The nature of assay [15]: ATG_AP_2_CIS: Attagene CIS-FACTORIAL HepG2 Assay for human Activator Protein 2 (AP-2) (AID 2282932). The settings on record: HepG2 AP-2 cis-reporter, Attagene transcription factor profiling; actives raise or lower the signal. The method in brief: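 Read-out: fluorescent reporter mRNA via RT-PCR and capillary electrophoresis, 24 h post-dose in transiently transfected HepG2. Endogenous factors drive cis-promoter reporters; gain or loss of signal fitted bidirectionally against DMSO.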

Assay [16] is described as follows: ATG_BRE_CIS: Attagene CIS-FACTORIAL HepG2 Assay for human Bone Morphogenetic Protein (BMP) Response Element (BRE) (AID 2282933). The following applies: HepG2 BMP response element reporter, Attagene transcription factor profiling; actives raise or lower the signal. The method in brief:
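A HepG2 multiplex reporter system measured inducible reporter mRNA 24 h post-dosing. Detection: RT-PCR, 6-FAM primer extension, HpaI digestion, capillary electrophoresis. Activity fitted bidirectionally relative to DMSO.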

Assay [17] concerns the target Retinoic acid receptor alpha (Homo sapiens) (UniProt P10276). The assay is described as follows: ATG_DR5_RAR_CIS: Attagene CIS-FACTORIAL HepG2 Assay for human Retinoic Acid Receptor Alpha (RARE), DR5 submotif (AID 2282934).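 As to AC50: reporter responds to endogenous RAR alpha beta and gamma in HepG2 not RARA alone.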 The settings on record: HepG2 Attagene cis-factorial RARE DR5 reporter, mRNA; actives raise or lower the signal. The method in brief:
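HepG2 cells transiently transfected with multiplexed reporter units; DR5 cis-element drives reporter through endogenous transcription factors. After 24 h dosing, reporter mRNA quantified by RT-PCR, fluorescent labeling, HpaI digestion and capillary electrophoresis; bidirectional fitting versus DMSO.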

A short description of assay [18]: APR_HepG2_MicrotubuleCSK_72hr: Apredica 72-hour HepG2 Assay for Microtubule CSK Stabilty (AID 2282919). The settings on record: HepG2 microtubule cytoskeleton, high-content imaging, actives raise or lower the signal. The method in brief: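 HepG2, 72 hr cmpd exposure, 0.39–200 uM (10 pts, duplicate), 0.5% DMSO. 3.7% formaldehyde fix, 0.5% Triton perm, anti-alpha-tubulin/Cy5 plus Hoechst. HCS fluorescence intensity; bidirectional fit vs DMSO baseline; taxol as positive control.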

Assay [19] can be described thus: APR_HepG2_p53Act_72hr: Apredica 72-hour HepG2 Assay for p53 Activation (AID 2282923).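 Also: average cellular p53 protein immunofluorescence intensity in HepG2 cells.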 The following applies: high-content imaging, actives raise or lower the signal. The method in brief:
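Readout: p53 immunofluorescence quantified by automated high-content imaging at 20x, six fields per well, nuclei located via Hoechst. Dosing ran 72 hr over ten concentrations from 0.39 to 200 uM; bidirectional curve fitting against DMSO baseline.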

Chain of Retinoic acid receptor alpha (Homo sapiens) (P10276 whole entry, looked up): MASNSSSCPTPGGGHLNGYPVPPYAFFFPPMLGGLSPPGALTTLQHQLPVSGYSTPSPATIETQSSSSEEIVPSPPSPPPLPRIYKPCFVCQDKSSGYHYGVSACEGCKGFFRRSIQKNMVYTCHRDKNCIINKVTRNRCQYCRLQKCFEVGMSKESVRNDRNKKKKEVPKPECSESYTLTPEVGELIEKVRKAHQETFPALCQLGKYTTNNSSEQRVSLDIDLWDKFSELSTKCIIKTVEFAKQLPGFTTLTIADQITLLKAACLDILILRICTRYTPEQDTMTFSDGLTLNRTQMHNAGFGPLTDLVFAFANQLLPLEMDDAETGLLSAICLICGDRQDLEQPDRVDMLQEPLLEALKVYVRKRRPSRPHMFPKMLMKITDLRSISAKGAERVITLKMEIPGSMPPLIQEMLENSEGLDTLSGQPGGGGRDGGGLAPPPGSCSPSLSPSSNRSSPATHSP
Chain of Aryl hydrocarbon receptor (Homo sapiens) (P35869 whole entry, looked up): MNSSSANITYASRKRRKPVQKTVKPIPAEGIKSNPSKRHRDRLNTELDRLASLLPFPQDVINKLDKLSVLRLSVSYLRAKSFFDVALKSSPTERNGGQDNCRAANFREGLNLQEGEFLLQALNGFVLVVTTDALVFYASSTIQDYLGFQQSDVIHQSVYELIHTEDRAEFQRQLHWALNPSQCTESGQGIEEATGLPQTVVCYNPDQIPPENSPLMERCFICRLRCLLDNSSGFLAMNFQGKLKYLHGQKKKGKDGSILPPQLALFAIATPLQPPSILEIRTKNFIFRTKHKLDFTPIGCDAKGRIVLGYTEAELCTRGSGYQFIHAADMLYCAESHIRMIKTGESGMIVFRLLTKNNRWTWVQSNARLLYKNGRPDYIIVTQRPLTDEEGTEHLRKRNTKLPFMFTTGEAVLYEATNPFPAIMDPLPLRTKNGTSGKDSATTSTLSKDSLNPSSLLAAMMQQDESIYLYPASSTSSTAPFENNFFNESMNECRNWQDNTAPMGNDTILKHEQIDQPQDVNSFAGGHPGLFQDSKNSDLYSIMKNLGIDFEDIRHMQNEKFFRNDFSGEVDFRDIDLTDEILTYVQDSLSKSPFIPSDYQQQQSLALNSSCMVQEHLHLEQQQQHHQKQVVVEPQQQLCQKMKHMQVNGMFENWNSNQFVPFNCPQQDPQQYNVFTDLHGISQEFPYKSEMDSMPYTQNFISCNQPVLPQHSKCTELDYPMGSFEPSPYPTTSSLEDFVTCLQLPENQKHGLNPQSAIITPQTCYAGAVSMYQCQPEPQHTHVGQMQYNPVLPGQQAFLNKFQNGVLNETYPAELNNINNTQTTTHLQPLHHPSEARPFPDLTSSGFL
Chain of CCAAT/enhancer-binding protein beta (Homo sapiens) (P17676 whole entry, looked up): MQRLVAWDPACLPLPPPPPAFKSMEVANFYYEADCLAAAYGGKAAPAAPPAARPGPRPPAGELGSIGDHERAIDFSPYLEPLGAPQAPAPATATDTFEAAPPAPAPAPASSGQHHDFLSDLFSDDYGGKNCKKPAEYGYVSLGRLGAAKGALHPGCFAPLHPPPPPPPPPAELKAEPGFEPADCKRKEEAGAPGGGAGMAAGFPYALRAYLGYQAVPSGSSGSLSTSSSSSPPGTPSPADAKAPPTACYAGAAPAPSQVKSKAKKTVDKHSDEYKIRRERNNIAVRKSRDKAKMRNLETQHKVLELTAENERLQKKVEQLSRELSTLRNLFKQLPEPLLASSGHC

With `CC1(C)CCC(=Cc2ccc(Cl)cc2)C1(O)Cn1cncn1` (stereo not given), the compound was called inactive in assay [1], in [2], in [3], in [4], in [5] and in assay [6]. For the same compound, the compound was called inactive in assay [7], in [8], in assay [9], in [10], in assay [11] and in assay [12]. The result in [13], in assay [14], in [15] and in assay [16] was inactive. The AC50 in assay [17] was 18.8 µM (active).

As to `Cc1c(COC(=O)[C@@H]2[C@H](/C=C(\Cl)C(F)(F)F)C2(C)C)cccc1-c1ccccc1`, the compound was called inactive in assay [1], in assay [2], in assay [3], in [4], in assay [5] and in assay [7]. In addition, the result in [8], in [9], in assay [12], in assay [13], in assay [14] and in assay [16] was inactive. For the same compound, the call in [17] was inactive. The concentration at half-maximal activity (AC50) in [11] was 11.3 µM (active).

As to `COC(=O)c1c(C(F)F)nc(C(F)(F)F)c(C2=NCCS2)c1CC(C)C`, the AC50 in [1] was 60.5 µM (active); in assay [18], 72.7 µM (active); in [9] it was 9.92 µM (active); in [12], 26.2 µM (active); in assay [13], 50 µM (active); in assay [16], 50 µM (active). The compound was called inactive in assay [2], in [3], in [4], in assay [5], in assay [6] and in assay [7]. Also, the result in assay [8], in assay [11], in assay [14] and in assay [17] was inactive.

As for `CC(C)C1(C)N=C(c2ncccc2C(=O)O)NC1=O` (stereo not given), the compound was called inactive in assay [1], in assay [2], in assay [3], in assay [18], in assay [4] and in assay [5]. In addition, the compound was called inactive in assay [6], in [7], in assay [9], in [11], in assay [12] and in assay [13]. The call in assay [14], in [15] and in assay [16] was inactive.

As for `CCC(C)n1c(=O)[nH]c(C)c(Br)c1=O` (stereo not given), the call in assay [1], in assay [2], in [3], in assay [4], in assay [5] and in assay [19] was inactive. Moreover, the compound was classed as inactive in assay [7], in assay [9], in assay [11], in assay [12], in assay [13] and in assay [14]. In addition, the compound was called inactive in assay [16].
